Source: PubChem BioAssay AID652283 (National Center for Advancing Translational Sciences (NCATS), 2013)
Results filed as inconclusive are left out. Values without a mark were called inactive. Active and inactive are the calls of the source. Calls follow the shape of the dose curve; as a rule, active = well fitted inhibition curve with a large enough effect; inconclusive = small, poorly fitted or top-dose-only effect; inactive = no such curve, though single readings can be large or run the other way.

assay: qHTS Assay for Lipid Storage Modulators: COS7 Assay against Probe and Analogs; conditions: COS7 lipid droplet area, BODIPY imaging, 18 h
Excerpt: Storing lipids as a reservoir for energy or the anabolism of elementary metabolites is a common feature of probably all cells and is conserved from bacteria to humans. The universal cellular lipid storage organelle is the so-called lipid storage droplet (LD). Although ubiquitous, LDs share a simple structure composed of a hydrophobic core that harbors the storage lipids, which is shielded by a droplet-specific phospholipid monolayer to which proteins are attached. The current model of LD biogenesis involves an incorporation of the lipid core into the membrane leaflets of the endoplasmic reticulum (ER) followed by a subsequent budding-like maturation of a LD, which ultimately pinches off. Once released, LD volume can increase by localized lipogenesis or fusion of existing droplets. Storage lipids are re-mobilized enzymatically by lipase activity. Lipase regulation in the adipocyte is heavily studied and involves multiple components including catecholamine signaling, the LD-associated proteins Perilipin and comparative gene identification-58 (CGI-58) and at least two lipases named hormone sensitive lipase (HSL) and adipocyte triglyceride lipase (ATGL). LD regulation outside of the adipocyte is poorly understood and only few components are known. However, there is an urgent need to learn more about ectopic fat depots as mislocalized storage of lipids, for example in the liver or muscle, is an eminent health problem associated with insulin resistance or the metabolic syndrome. We developed a laser-scanning cytometer assay to enable 1,536-well screening and combined the results of the small molecules screen with an RNAi database based on lipid storage. In this assay we tested analogs of the probe against a mammalian cell line (COS7), to see if these small molecules could disrupt lipid storage. NIH Molecular Libraries Probe Production Centers Network [MLPCN] NIH Chemical Genomics Center [NCGC] MLPCN Grant: MH085686 Assay Submitter (PI): Mathias Beller, Max-Planck-Institut fur Biophysikalische Chemie
COS7 cells were obtained from ATCC (CRL-1651), 5500 cells/well were dispensed into Corning 96 well imaging plate (catalog # 3340), and cultured in 100 uL of 1:1 DMEM medium (PAA) contain 10% fetal bovine serum (FBS) for 24 hours at 37 degrees C, 95% humidity, and 5% CO2. The medium was exchanged for compound treatment. Compound treatment occurred in 150 microL serum reduced medium (5% FBS) and 0.2% DMSO in presence of 400 microM oleic acid for 17-18 h. Cells were then fixed (3.7 % formaldehyde in PBS, 5 min), permeabilized (0.1% Triton X100, 5 min) and washed three times with PBS. Lipid droplets (1:2000 BODIPY 493/503) and nuclei (1:1000 Hoechst 33342) were stained for 1h. Imaging was performed in a Zeiss Axiovert automatic microscope. Number of lipid droplet accumulated in […] cells were analyzed using visual examination of the microscopic images and additional quantification by image segmentation using Cell Profiler.

Row | Structure (SMILES) | Potency | max response [%]
1 | CCOc1ccc(CCNC(=O)c2cc3sccc3n2Cc2ccc(F)cc2F)cc1OCC | 1180 nM (active) | 
2 | CCOc1ccc(CCNC(=O)c2cc3ccccc3n2Cc2cccc(C)c2)cc1OCC | 264 nM (active) | 
3 | CCOc1ccc(CCNC(=O)c2ccccc2)cc1OCC |  | -7.94
4 | CCOc1ccc(CCNC(=O)c2cc3ccccc3n2Cc2ccccn2)cc1OCC | 1660 nM (active) | 
5 | CCOc1ccc(CCNC(=O)c2cc3cnccc3n2Cc2cccc(C)c2)cc1OCC |  | -13.8
6 | CCOc1ccc(CCNC(=O)c2ccc(C(=O)c3ccccc3)cc2)cc1OCC |  | -5.7
7 | CCOc1ccc(CCNC(=O)c2cc3ccncc3n2Cc2cccc(C)c2)cc1OCC |  | -1.73
8 | CCOc1ccc(CCNC(=O)c2cc3ncccc3n2Cc2cccc(C)n2)cc1OCC |  | -5.54
9 | CCOc1ccc(CCNC(=O)c2cc3ccncc3n2Cc2cccc(C)n2)cc1OCC |  | -22.2
10 | CCOc1ccc(CCNC(=O)c2cc3cccnc3n2Cc2cccc(C)c2)cc1OCC |  | 0
11 | CCOC(=O)C1CCN(C(=O)C2(NC(=O)Nc3ccccc3Cl)CCCC2)CC1 | 5870 nM (active) | 
12 | CCOc1ccc(CCNC(=O)c2cc3ccccc3n2Cc2cccc(C)n2)cc1OCC | 590 nM (active) | 
13 | CCOc1ccc(CCNC(=O)c2cc3ncccc3n2Cc2cccc(C)c2)cc1OCC |  | 6.92
14 | CCOc1ccc(CCNC(=O)c2cc3ccccc3n2CCN2CCOCC2)cc1OCC | 5260 nM (active) | 
15 | CCOc1ccc(CCNC(=O)c2cc3cnccc3n2Cc2cccc(C)n2)cc1OCC |  | -1.53
